In paper PMC7862700, “An all-to-all approach to the identification of sequence-specific readers for epigenetic DNA modifications on cytosine” one finds binding signal data, which are given here for one sequence.

Common to all, as to test: DAPPL (digital affinity profiling via proximity ligation, sequencing); 10 mM Tris-HCl pH 7.5, 50 mM NaCl, 1 mM DTT, 4% glycerol, room temperature, 30 min; GST-TFs on glutathione beads, 16-mer random dsDNA library, 0.1% formaldehyde crosslink after washing; high values mean tight binding
The target in assay [1] is T1, FLI1 (Homo sapiens, UniProt Q01543 1-452).
T1 sequence: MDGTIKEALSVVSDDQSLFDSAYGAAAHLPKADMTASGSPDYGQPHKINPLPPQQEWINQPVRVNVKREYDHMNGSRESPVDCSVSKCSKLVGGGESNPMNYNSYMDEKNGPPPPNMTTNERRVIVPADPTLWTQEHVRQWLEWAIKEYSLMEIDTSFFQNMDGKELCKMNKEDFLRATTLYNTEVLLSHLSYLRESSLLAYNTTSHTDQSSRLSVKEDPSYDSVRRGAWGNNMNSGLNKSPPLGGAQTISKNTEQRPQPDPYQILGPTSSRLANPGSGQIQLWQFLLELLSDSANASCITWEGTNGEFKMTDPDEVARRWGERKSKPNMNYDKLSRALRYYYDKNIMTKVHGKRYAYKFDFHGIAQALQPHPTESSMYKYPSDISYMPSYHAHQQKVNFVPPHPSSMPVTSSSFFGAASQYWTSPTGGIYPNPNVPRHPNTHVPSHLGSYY
The settings on record: protein: recombinant; tags: N-terminal GST; dsDNA, one strand shown. In short, it runs like this:
(§1)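 Each value of binding signal is a hexamer's read frequency for a factor divided by the same hexamer's frequency in the tag-only sample. Barcoded, bead-captured GST fusions of human transcription factors made in yeast were pooled with that sample and incubated with 200 nmole of a random double-stranded 16-mer DNA library in Tris/NaCl/DTT/glycerol buffer at room temperature for 30 min. Washing, 0.1% formaldehyde crosslinking, proximity ligation, PCR and Illumina NextSeq500 sequencing followed.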

For assay [2], the target named is T2, ELK1 (Homo sapiens, UniProt P19419 1-428).
T2 sequence: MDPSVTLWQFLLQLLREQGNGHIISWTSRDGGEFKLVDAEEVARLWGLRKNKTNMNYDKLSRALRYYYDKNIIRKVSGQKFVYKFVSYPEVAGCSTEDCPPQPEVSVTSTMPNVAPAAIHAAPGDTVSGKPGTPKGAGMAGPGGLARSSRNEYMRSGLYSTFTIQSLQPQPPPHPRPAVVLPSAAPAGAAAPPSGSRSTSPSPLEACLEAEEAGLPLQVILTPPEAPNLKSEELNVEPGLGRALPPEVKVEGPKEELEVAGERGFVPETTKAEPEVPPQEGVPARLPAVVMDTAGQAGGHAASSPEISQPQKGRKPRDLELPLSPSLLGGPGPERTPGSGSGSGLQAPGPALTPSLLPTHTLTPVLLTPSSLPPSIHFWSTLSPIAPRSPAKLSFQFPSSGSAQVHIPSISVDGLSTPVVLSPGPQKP
The settings on record: protein: recombinant; tags: N-terminal GST; dsDNA, one strand shown. In short, it runs like this: as §1

For assay [3], the target named is T3, GABPA (Homo sapiens, UniProt Q06546 1-454).
T3 sequence: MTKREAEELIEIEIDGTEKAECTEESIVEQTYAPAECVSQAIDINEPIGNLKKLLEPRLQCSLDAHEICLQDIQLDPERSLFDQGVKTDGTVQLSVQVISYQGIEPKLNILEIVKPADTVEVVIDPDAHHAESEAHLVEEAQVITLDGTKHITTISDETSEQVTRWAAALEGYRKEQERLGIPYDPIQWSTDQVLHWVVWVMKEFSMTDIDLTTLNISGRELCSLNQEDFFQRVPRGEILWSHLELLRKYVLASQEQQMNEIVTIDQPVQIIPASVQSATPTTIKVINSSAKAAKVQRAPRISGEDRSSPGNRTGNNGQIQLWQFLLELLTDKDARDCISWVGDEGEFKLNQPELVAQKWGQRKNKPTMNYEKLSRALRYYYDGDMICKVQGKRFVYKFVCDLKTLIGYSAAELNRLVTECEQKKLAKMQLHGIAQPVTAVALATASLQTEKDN
Conditions: protein: recombinant; tags: N-terminal GST; dsDNA, one strand shown. The essentials: as §1

For assay [4], the target named is T4, ERG (Homo sapiens, UniProt P11308 1-479).
T4 sequence: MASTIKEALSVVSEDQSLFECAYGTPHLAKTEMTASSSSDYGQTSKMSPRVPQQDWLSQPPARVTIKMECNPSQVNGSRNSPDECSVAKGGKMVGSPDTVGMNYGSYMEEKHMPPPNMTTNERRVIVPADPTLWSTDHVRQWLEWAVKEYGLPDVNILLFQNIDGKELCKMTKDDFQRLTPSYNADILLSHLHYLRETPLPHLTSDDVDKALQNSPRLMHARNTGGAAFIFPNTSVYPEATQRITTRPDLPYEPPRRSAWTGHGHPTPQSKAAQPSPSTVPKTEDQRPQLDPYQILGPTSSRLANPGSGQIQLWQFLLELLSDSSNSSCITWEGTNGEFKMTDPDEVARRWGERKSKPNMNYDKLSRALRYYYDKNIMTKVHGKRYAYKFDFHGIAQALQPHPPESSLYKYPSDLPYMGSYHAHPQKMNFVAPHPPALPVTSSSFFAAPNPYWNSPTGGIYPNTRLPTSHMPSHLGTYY
Conditions: protein: recombinant; tags: N-terminal GST; dsDNA, one strand shown. In short, it runs like this:
as §1

Assay [5] has as its target ELF1 (Homo sapiens, UniProt P32519 1-619). The settings on record: protein: recombinant; tags: N-terminal GST; dsDNA, one strand shown. The essentials:
as §1

In assay [6] the target is T5, EHF (Homo sapiens, UniProt Q9NZC4 1-300).
T5 sequence: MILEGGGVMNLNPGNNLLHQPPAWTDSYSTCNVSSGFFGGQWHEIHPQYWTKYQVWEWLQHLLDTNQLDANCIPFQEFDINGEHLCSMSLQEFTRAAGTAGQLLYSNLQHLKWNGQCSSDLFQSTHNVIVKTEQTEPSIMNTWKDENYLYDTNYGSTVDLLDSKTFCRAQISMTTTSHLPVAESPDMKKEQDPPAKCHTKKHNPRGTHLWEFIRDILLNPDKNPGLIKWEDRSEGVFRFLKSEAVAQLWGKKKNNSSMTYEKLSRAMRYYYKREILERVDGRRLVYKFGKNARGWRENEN
Conditions: protein: recombinant; tags: N-terminal GST; dsDNA, one strand shown. In short, it runs like this: as §1

For assay [7], the target named is SPI1 (Homo sapiens, UniProt P17947 1-270). The settings on record: protein: recombinant; tags: N-terminal GST; dsDNA, one strand shown. In short, it runs like this: as §1
The target of assay [8] is SPIB (Homo sapiens, UniProt Q01892 1-262). The settings on record: protein: recombinant; tags: N-terminal GST; dsDNA, one strand shown. In short, it runs like this:
as §1

For assay [9], the target named is T6, ELK3 (Homo sapiens, UniProt P41970 1-407).
T6 sequence: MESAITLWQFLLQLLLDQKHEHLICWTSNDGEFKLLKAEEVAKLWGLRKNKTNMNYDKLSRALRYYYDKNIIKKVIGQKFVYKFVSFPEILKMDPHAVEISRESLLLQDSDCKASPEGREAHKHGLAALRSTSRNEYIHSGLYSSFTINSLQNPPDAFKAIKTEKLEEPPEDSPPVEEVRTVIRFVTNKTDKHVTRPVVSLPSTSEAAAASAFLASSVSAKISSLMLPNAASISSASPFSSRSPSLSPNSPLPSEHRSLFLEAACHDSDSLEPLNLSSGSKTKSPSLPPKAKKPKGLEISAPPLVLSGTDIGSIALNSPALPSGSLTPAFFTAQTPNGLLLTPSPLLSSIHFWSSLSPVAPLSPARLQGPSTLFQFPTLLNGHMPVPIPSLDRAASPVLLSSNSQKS
Conditions: protein: recombinant; tags: N-terminal GST; dsDNA, one strand shown. In short, it runs like this:
as §1

Assay [10] concerns the target T7, FEV (Homo sapiens, UniProt Q99581 1-238).
T7 sequence: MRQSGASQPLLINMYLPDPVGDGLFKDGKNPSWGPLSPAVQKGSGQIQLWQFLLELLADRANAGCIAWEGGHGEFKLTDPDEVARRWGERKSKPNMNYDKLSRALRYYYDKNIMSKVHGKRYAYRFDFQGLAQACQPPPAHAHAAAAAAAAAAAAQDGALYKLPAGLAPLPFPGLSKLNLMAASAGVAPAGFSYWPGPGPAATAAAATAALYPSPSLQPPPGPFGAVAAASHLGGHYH
Conditions: protein: recombinant; tags: N-terminal GST; dsDNA, one strand shown. The essentials: as §1

Assay [11] concerns the target ETV5 (Homo sapiens, UniProt P41161 1-510). The settings on record: protein: recombinant; tags: N-terminal GST; dsDNA, one strand shown. The essentials: as §1
Assay [12] deals with HSF1 (Homo sapiens, UniProt Q00613 1-529). Conditions: protein: recombinant; tags: N-terminal GST; chain copies: 3; dsDNA, one strand shown. The essentials: as §1
Chain of HSF1 (Q00613 whole entry): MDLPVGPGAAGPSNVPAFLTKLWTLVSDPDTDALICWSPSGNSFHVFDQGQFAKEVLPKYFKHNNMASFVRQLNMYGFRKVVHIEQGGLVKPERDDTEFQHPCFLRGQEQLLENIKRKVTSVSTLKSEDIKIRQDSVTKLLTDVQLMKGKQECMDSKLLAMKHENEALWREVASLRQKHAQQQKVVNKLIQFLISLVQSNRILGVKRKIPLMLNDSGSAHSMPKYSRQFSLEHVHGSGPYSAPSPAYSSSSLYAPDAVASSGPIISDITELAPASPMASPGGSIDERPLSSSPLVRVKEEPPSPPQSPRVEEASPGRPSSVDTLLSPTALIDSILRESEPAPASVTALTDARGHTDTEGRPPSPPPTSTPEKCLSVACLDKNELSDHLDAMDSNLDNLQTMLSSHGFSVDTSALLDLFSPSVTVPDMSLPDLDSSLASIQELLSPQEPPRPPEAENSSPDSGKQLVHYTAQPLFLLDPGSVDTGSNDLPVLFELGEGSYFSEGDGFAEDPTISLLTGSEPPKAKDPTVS
In assay [13] the target is ELF4 (Homo sapiens, UniProt Q99607 1-663). The settings on record: protein: recombinant; tags: N-terminal GST; dsDNA, one strand shown. The essentials:
as §1

Assay [14] concerns the target T8, ELK4 (Homo sapiens, UniProt P28324-2 1-405).
T8 sequence: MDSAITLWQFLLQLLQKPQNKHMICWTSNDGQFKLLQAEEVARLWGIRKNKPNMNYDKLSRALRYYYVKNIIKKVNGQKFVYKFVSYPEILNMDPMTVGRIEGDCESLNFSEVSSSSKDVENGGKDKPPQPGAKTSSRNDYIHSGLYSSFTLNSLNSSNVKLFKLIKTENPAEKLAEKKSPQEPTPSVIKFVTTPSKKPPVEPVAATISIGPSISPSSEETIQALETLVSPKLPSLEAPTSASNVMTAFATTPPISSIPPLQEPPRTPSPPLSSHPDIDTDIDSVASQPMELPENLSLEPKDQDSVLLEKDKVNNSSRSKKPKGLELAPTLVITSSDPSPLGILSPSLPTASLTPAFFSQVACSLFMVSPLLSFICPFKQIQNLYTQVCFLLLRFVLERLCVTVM
The settings on record: protein: recombinant; tags: N-terminal GST; dsDNA, one strand shown. In short, it runs like this: as §1

Assay [15] has as its target T9, ETV2 (Homo sapiens, UniProt O00321 1-342).
T9 sequence: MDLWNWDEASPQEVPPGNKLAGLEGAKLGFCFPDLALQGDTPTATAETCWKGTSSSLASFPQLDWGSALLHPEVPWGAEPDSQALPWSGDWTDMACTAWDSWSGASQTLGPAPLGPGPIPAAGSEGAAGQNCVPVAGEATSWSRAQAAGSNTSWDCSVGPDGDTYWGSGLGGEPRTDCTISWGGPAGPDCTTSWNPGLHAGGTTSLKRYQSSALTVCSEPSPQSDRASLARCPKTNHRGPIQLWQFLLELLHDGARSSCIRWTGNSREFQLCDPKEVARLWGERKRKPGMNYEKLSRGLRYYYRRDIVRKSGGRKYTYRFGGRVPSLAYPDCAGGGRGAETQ
The settings on record: protein: recombinant; tags: N-terminal GST; dsDNA, one strand shown. In short, it runs like this:
as §1

Assay [16] concerns the target T10, ELF3 (Homo sapiens, UniProt P78545 1-371).
T10 sequence: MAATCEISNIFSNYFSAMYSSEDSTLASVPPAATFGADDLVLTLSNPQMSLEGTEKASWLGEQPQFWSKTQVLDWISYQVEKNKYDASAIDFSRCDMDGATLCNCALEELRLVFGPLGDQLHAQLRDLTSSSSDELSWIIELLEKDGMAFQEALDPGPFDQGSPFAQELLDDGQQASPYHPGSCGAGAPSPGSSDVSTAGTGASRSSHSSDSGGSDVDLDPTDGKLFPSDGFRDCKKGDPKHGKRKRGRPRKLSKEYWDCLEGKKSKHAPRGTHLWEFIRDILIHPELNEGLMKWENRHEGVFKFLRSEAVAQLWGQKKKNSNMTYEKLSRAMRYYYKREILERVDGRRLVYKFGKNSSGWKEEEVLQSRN
The settings on record: protein: recombinant; tags: N-terminal GST; dsDNA, one strand shown. The essentials:
as §1

Assay [17] deals with CRX (Homo sapiens, UniProt O43186 1-299). Conditions: protein: recombinant; tags: N-terminal GST; dsDNA, one strand shown. In short, it runs like this:
as §1

Assay [18] deals with ETV1 (Homo sapiens, UniProt P50549 1-477). The settings on record: protein: recombinant; tags: N-terminal GST; dsDNA, one strand shown. In short, it runs like this:
as §1

Chain of ELF1 (P32519 whole entry): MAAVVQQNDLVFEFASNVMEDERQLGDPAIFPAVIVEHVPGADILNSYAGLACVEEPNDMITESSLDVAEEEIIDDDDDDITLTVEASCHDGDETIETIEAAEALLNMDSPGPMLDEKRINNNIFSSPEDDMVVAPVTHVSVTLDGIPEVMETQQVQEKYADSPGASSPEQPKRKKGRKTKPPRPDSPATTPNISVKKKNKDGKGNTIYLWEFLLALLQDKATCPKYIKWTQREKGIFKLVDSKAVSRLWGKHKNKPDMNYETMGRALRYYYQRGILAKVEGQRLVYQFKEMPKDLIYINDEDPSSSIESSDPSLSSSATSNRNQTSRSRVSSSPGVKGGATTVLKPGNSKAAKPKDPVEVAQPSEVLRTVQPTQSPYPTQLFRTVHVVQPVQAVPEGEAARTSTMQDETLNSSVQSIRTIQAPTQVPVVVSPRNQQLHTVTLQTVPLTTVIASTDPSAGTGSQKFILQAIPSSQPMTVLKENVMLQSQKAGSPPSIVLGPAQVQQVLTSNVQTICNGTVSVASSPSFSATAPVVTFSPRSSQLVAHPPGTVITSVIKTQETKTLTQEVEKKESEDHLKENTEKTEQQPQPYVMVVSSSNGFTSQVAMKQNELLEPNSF
Chain of ELF4 (Q99607 whole entry): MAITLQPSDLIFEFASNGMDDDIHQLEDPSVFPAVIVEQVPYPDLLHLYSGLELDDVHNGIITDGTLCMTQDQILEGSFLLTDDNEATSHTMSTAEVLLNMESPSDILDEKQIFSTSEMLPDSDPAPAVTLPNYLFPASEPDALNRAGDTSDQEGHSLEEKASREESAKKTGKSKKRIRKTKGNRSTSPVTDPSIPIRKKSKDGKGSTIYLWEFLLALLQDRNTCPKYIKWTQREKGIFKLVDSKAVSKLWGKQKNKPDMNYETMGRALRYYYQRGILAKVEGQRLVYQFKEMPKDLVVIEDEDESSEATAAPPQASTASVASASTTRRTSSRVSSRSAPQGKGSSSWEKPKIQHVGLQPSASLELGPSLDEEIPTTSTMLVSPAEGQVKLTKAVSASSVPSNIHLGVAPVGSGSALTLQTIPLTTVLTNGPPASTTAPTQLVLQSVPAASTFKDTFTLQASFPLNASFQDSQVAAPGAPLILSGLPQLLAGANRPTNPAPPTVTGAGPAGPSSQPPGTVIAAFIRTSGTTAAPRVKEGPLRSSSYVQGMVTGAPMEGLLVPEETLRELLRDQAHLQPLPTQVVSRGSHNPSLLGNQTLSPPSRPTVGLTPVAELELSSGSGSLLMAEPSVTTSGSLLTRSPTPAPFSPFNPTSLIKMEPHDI
Chain of ETV5 (P41161 whole entry): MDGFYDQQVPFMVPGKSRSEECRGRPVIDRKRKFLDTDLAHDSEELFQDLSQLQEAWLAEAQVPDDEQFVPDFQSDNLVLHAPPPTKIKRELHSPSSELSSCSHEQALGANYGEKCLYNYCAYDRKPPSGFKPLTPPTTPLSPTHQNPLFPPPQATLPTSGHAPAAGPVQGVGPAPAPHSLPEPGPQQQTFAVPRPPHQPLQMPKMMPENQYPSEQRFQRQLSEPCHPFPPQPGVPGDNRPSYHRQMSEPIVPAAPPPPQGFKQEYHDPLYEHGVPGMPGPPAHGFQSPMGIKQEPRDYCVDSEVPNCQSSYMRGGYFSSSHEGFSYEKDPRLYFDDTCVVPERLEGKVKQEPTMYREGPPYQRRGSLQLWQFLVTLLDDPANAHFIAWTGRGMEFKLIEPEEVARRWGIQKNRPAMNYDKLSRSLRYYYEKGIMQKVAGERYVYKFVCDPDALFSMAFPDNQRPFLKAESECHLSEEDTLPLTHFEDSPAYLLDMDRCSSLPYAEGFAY
Chain of SPIB (Q01892 whole entry): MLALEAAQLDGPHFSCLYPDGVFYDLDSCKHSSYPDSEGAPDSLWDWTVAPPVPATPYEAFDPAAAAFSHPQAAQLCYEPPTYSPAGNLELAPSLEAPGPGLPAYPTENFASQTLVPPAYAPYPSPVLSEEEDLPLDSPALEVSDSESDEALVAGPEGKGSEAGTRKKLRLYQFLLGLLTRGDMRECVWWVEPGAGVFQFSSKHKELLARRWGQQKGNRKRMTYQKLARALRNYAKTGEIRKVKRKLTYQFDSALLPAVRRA
Chain of ETV1 (P50549 whole entry): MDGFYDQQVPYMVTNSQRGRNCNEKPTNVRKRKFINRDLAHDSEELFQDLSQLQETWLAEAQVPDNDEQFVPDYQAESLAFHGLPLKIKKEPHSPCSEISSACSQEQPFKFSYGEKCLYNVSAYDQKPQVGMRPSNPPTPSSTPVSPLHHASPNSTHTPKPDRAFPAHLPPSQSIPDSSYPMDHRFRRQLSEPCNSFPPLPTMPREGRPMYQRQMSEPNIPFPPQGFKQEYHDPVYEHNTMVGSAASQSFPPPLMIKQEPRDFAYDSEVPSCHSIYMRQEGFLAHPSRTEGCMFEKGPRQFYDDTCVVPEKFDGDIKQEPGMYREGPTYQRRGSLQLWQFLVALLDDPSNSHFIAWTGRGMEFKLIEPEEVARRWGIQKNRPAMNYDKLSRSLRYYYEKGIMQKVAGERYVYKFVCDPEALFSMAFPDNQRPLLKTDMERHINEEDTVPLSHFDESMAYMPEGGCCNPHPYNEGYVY
Chain of CRX (O43186 whole entry): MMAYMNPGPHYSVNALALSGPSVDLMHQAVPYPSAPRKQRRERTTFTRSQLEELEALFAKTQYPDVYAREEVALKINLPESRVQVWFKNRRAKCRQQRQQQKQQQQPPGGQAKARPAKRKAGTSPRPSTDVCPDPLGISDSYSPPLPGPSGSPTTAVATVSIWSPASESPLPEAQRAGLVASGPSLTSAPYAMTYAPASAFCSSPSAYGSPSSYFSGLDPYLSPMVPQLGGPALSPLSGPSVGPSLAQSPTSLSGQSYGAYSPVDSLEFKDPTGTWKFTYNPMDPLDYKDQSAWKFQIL

In the case of CTATAG, the binding signal is 1.09 fold enrichment (6-mer frequency, TF over GST control) in assay [1]; 1.05 fold enrichment (6-mer frequency, TF over GST control) in assay [2]; 1.11 fold enrichment (6-mer frequency, TF over GST control) in assay [3]; 1.01 fold enrichment (6-mer frequency, TF over GST control) in assay [4]; 1.09 fold enrichment (6-mer frequency, TF over GST control) in assay [5]; 1.03 fold enrichment (6-mer frequency, TF over GST control) in assay [6]. For the same sequence, the binding signal in assay [7] was 1.08 fold enrichment (6-mer frequency, TF over GST control); in [8], 1.07 fold enrichment (6-mer frequency, TF over GST control); in assay [9], 1.08 fold enrichment (6-mer frequency, TF over GST control); in assay [10], 1.04 fold enrichment (6-mer frequency, TF over GST control); in [11] it was 1.1 fold enrichment (6-mer frequency, TF over GST control); in [12], 1.03 fold enrichment (6-mer frequency, TF over GST control). Moreover, the binding signal in [13] is 1.02 fold enrichment (6-mer frequency, TF over GST control); in [14], 1.14 fold enrichment (6-mer frequency, TF over GST control); in assay [15] it was 1.27 fold enrichment (6-mer frequency, TF over GST control); in assay [16], 1.04 fold enrichment (6-mer frequency, TF over GST control); in assay [17], 1.05 fold enrichment (6-mer frequency, TF over GST control); in assay [18], 1.01 fold enrichment (6-mer frequency, TF over GST control).
